High-throughput results from PubChem.
PAFAH1B3 inh = PAFAH1B3 (human) inhibition | recombinant PAFAH1B3, FP-rhodamine probe, fluorescence polarization | inhibition, % at 3.39 µM | 340,000 tested, 0.28% active;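 active = inhibition above the screen-wide average of all tested compounds plus 3 SD, cut at about 25% in these data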;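 note: 0% = enzyme with DMSO only and 100% = wells lacking PAFAH1B3 protein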
pPAFAH inh = inhibitors of human plasma PAF acetylhydrolase (pPAFAH). Q13093. recombinant pPAFAH, FP-rhodamine probe fluorescence polarization. inhibition, % at 3.39 µM. 330,000 tested, 1.5% active;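 active = inhibition above the mean inhibition across the screen plus 3 SD, cut at about 25% in these data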;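 note: inhibitors block binding of the rhodamine activity-based probe so polarization drops; 0% = enzyme with DMSO and 100% = wells lacking pPAFAH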
PAFAH1B2 FP inh = blocks human PAF acetylhydrolase 1b catalytic subunit 2; inhibition, % at 3.39 µM; recombinant PAFAH1B2, FP-rhodamine activity probe, fluorescence polarization; 340,000 tested, 1.2% active; AID 492953;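 active = inhibition above the mean of all tested compounds plus 3 SD, cut at about 24% in these data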;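 note: 0% = enzyme with DMSO and 100% = wells lacking PAFAH1B2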
Target sequence (P68402 whole entry, looked up): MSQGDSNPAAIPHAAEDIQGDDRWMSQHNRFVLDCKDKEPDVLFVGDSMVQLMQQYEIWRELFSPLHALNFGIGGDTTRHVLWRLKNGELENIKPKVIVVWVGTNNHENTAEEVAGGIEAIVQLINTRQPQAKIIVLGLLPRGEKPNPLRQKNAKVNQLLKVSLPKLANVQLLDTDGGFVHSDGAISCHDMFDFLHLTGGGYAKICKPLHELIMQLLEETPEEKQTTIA
PAFAH2 FP inh = inhibitors of human PAFAH2 | Q99487 | recombinant PAFAH2, FP-rhodamine activity probe, fluorescence polarization | inhibition, % at 3.39 µM | 340,000 tested, 0.99% active;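 active = inhibition above the mean over all tested compounds plus 3 SD, cut at about 30% in these data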;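 note: inhibitors block probe labeling of enzyme so polarization drops; 0% = enzyme with DMSO and 100% = wells lacking PAFAH2 protein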
PKA-R1A activ = PKA-R1A complex activation | P00514+P68181 | PKA-R1A dissociation, Cy5-IP20 fluorescence polarization; scaled: DMSO 0%, 113 µM cGMP 100% | activation, % at 11.4 µM | 340,000 tested, 0.083% active | AID 504707;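 active = percent activation above the mean of all tested compounds plus 3 SD, cut at about 19% in these data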;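 note: higher means more PKAc released from R1A so a rise in polarization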
PKA-R2B activ = PKA-R2B complex activation. P22694+P31323. PKA-R2B holoenzyme dissociation, Cy5-IP20 fluorescence polarization; R2B truncated from residue 108, S112A mutant; 0% DMSO only, 100% 113 µM cGMP. activation, % at 11.4 µM. 340,000 tested, 0.079% active. AID 504700;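 active = activation above a cutoff set at the mean over all compounds plus 3 SD, cut at about 18% in these data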;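 note: higher means more holoenzyme dissociation and a rise in polarization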
Target sequence (P31323 whole entry, looked up, other chains not shown, the tested form may be a part): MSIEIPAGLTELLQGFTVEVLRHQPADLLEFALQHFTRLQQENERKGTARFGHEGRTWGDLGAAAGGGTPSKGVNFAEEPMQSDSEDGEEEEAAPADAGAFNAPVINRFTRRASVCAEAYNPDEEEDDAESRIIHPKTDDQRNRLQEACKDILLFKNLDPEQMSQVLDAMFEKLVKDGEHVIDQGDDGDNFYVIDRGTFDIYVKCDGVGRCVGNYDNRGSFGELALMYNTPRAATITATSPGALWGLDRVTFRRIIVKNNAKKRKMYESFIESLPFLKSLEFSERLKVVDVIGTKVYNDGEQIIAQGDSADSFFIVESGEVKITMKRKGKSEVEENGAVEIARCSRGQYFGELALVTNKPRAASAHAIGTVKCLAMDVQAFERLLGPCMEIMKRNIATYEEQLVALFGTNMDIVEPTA
Starred values were filed as active, the others as inactive; nt = not tested or not shown. In the library only some 2.6% were active in any assay of this set; here they are far more common.

SMILES | PAFAH1B3 inh | pPAFAH inh | PAFAH1B2 FP inh | PAFAH2 FP inh | PKA-R1A activ | PKA-R2B activ
CCCCc1ccc(Nc2nc(CCC)cc(=O)[nH]2)cc1 | 1.6 | 28.7* | 1.0 | 0.1 | -11.8 | -8.3
O=C(O)c1cccc(Nc2nc3ccccc3nc2NS(=O)(=O)c2cccs2)c1 | 6.3 | 4.7 | 4.0 | 12.5 | -7.4 | -15.4
NC(=O)CSc1nc2scc(-c3ccco3)c2c(=O)n1-c1ccccc1 | 2.9 | 27.5* | 4.8 | 2.8 | 6.3 | -1.5
O=C(CN(C(=O)CCC(=O)Nc1nccs1)c1ccc2c(c1)OCO2)NCc1ccccc1 | 3.6 | -1.2 | -3.6 | -14.8 | -1.1 | -4.9
COc1ccc(NS(=O)(=O)c2cccc(C(=O)O)c2)cc1S(=O)(=O)N1CCCCC1 | -1.3 | 2.4 | -1.8 | -2.8 | 6.0 | 7.0
Cn1c(=O)c2c(nc(NC3CCCCC3)n2CC(=O)C23CC4CC(CC(C4)C2)C3)n(C)c1=O | -6.0 | 1.6 | 24.6* | 6.8 | -2.7 | -8.1
O=c1[nH]c(=S)[nH]c2c1C(c1ccc(Br)cc1)c1c([nH]c(=S)[nH]c1=O)O2 | 20.8 | 27.1* | -3.8 | 54.7* | 8.7 | 3.6
CN1CCn2cnc(C(=O)Nc3ccc(CNC(=O)OC(C)(C)C)cc3)c2C1=O | nt | nt | nt | nt | 0.7 | -7.3
Cc1ccc(OCC(=O)Nc2ccc(N3CCCC3)cc2)cc1C | 11.5 | 29.7* | 2.7 | 16.3 | -3.0 | -6.8
CCNc1nc(NC(C)(C)C)nc(SC(C(C)=O)C(C)=O)n1 | 1.0 | -0.6 | 24.9* | -12.2 | -3.7 | 5.5
COc1ccc(-c2c3c(=O)n(C)c(=O)n(C)c3cn2C2CCCCC2)cc1 | 10.3 | 25.1* | 4.7 | 8.7 | 4.3 | 5.0
COc1ccc2[nH]cc(CCNC(=O)COc3cc(C)cc4oc(=O)cc(C)c34)c2c1 | 6.5 | 2.8 | 24.9* | 16.3 | -9.3 | -3.7
O=C(Cc1ccc(NC(=O)C2CCN(C(=O)C3CCC3)CC2)cc1)Nc1ccc(C(=O)N2CCOCC2)cc1 | 0.5 | nt | 2.0 | 1.3 | -3.8 | -2.0
Cc1ccccc1NC(=O)N(O)C1(C#N)CCCCC1 | 1.9 | nt | 5.7 | 12.5 | 6.5 | -1.5
Cc1cc(Cl)ccc1C(=O)C1CCCN(C(=O)c2ccc3ncccc3c2)C1 (stereo not drawn) | 12.4 | 25.4* | -0.7 | -3.8 | -3.6 | -4.4
COc1ccc(Nc2ncnc3c2cnn3-c2ccccc2)cc1OC | -0.7 | 3.1 | -1.1 | -0.7 | 8.3 | 3.4
COC(=O)c1cccc(S(=O)(=O)N2CCC(C)CC2)c1 | -4.7 | 7.6 | 26.3* | -3.5 | -3.1 | -8.7
COC(=O)CCCC1=CC2=CC(=O)C(C)(OC(=O)c3ccco3)C(=O)C2=CO1 (stereo not drawn) | nt | 46.8* | nt | nt | nt | nt
CCOC(=O)C1CCCN(S(=O)(=O)c2cc3[nH]c(=O)c(=O)[nH]c3cc2C)C1 (stereo not drawn) | 3.7 | 7.0 | 25.6* | 0.8 | 2.5 | 3.0
COc1ccc(C(=O)COC(=O)c2sc(C)nc2C)cc1OC | 4.4 | 1.5 | -1.9 | -6.6 | -3.9 | 3.2
Cc1cc(NC(=O)CCN2CCC(C)CC2)ccc1Br | 8.3 | nt | 0.4 | -4.1 | -12.2 | -3.9
CC(Oc1ccc(Br)cc1)C(=O)NCC(c1cccs1)N1CCOCC1 (stereo not drawn) | 10.5 | 1.7 | 26.5* | 3.0 | -5.5 | -4.9
CCOC(=O)CSc1nc(N)c(C#N)c(-c2ccc(OCC)cc2)c1C#N | 2.2 | -1.6 | -2.9 | 1.4 | -6.8 | -4.6
CCC(C)[C@H](NC(=O)N1CC(=O)Nc2ccccc21)C(=O)Nc1nccs1 (stereo partly drawn) | 6.3 | -2.3 | -4.0 | 3.6 | -4.2 | -11.0
Nc1n[nH]c2c1C1(CCCCC1)Cc1ccccc1-2 | 7.4 | -0.8 | 31.8* | 0.8 | -5.2 | -3.1
SMILES | PAFAH1B3 inh | pPAFAH inh | PAFAH1B2 FP inh | PAFAH2 FP inh | PKA-R1A activ | PKA-R2B activ
CCCOC(=O)c1ccc(Oc2c(-c3ccc(O)cc3O)n[nH]c2C)cc1 | 8.9 | 19.5 | -6.8 | -10.1 | -0.7 | -6.5
NS(=O)(=O)c1ccc(CCNC(=O)CNC(=O)c2ccc(Br)o2)cc1 | 4.0 | -5.8 | 4.6 | 5.2 | -11.9 | -10.4
CCCCc1nc2cc(C(=O)N(C)C3CCOCC3)ccc2o1 | 0.8 | -0.5 | -2.5 | -2.4 | -5.8 | -3.2
O=C1CC(c2ccc(Cl)cc2)c2c(O)cc(O)cc2O1 (stereo not drawn) | 1.5 | 1.8 | 5.5 | 4.0 | -7.6 | 6.8
Cc1cc(-c2ccc(N=Nc3c(S(=O)(=O)O)cc4cc(S(=O)(=O)O)cc(N)c4c3O)c(C)c2)ccc1N=Nc1c(S(=O)(=O)O)cc2cc(S(=O)(=O)O)cc(N)c2c1O | nt | 53.3* | nt | nt | nt | nt
COc1cc(NC(=O)c2cc(OC)c(OC)c(OC)c2)c2ncccc2c1 | 10.3 | nt | 26.7* | -1.6 | -9.9 | -11.2
Cc1ccc(S(=O)(=O)N[C@@H](C)C(=O)OCC(=O)N2c3ccccc3NC(=O)C2(C)C)cc1 | 0.0 | -6.4 | 5.0 | -4.0 | 0.5 | -7.1
NC(=S)n1[nH]c(-c2ccc([N+](=O)[O-])cc2)c(N=Nc2ccc(Cl)cc2)c1=O | 8.8 | nt | 8.6 | 40.6* | -2.9 | 11.0
COc1ccc2[nH]c(=O)c(CN(Cc3ccco3)C(=O)c3ccccc3)cc2c1 | 4.6 | 1.9 | 2.1 | 2.1 | -11.8 | -1.0
O=C(O)CCc1ccc(S(=O)(=O)Nc2cc(C(F)(F)F)ccc2N2CCCC2)cc1 | 0.9 | nt | 30.1* | 7.7 | -1.3 | 0.8
CC1(OC(=O)c2ccco2)C(=O)C=C2C=C(c3ccsc3)OC=C2C1=O (stereo not drawn) | nt | 49.7* | nt | nt | nt | nt
O=C(O)CCc1ccc(NCc2cccc(Oc3ccccc3)c2)cc1 | 13.6 | 12.7 | 24.4* | 0.2 | 13.2 | -3.3
CCC(=O)NC(C)c1cc(Cl)c2cccnc2c1O (stereo not drawn) | 7.9 | 1.2 | 6.8 | -0.5 | -0.2 | 1.0
O=C(CCNC(=O)c1ccco1)NCCN1C(=O)S/C(=C\c2ccc(F)cc2)C1=O | 7.1 | -2.1 | 6.7 | 8.2 | -9.3 | 6.0
O=C(NCCN1CCOCC1)c1ccc(/C=C2\Sc3ccccc3N(Cc3ccccc3F)C2=O)cc1 | 2.0 | 32.5* | -1.3 | -7.7 | -13.9 | 4.1
O=C(COC(=O)c1cccc(Br)c1)NC1CCCCCCC1 | nt | nt | nt | nt | -3.0 | 5.5
CCCc1cc(=O)n2[nH]c(-c3ccc(Cl)cc3)cc2n1 | 0.3 | 13.4 | 9.5 | 12.7 | -0.7 | -14.4
O=C(C=Cc1cccs1)c1ccccc1 | 6.0 | nt | 2.3 | 5.3 | -5.5 | -21.8
Cc1nn(C)c(C(=O)Nc2ccn(C34CC5CC(CC(C5)C3)C4)n2)c1[N+](=O)[O-] | 5.1 | 0.4 | 10.6 | 1.4 | -9.6 | -7.5
Cn1c2ccccc2c2cc(/C=N/NC(=O)c3cc(O)cc(O)c3)ccc21 | 16.3 | 29.6* | 24.9* | -34.2 | -10.2 | -3.0
COc1ccc(C(=O)N/N=C/c2c[nH]c3ccccc23)cc1 | 6.9 | -0.9 | 7.1 | 9.4 | 1.1 | -1.6
